# From PubChem BioAssay (NCATS)
# Where “and” joins values, the source holds several entries; their conditions need not be identical. Identical values can stand only once. Results filed as inconclusive are left out. Where a call stands in place of a potency, no number is given. Calls of active or inactive are those of the source. The call rests on the fitted dose curve; in most records, active means well fitted curve in the direction sought with a large enough effect; inconclusive means small, poorly fitted or top-dose-only effect, or another doubt; inactive means no such curve, though single readings can be large; an effect the other way counts as inactive or inconclusive.
# Assay: MultiTox-Fluor Cytotoxicity Assay - LYMP1-001 - Dead Cells (AID 946)
# Conditions: LYMP1-001 lymphoblastoid cells, dead-cell protease fluorescence; series mostly up to 92.2 µM
# In short: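 LYMP1-001 lymphoblastoid cells (2500/well) treated 16 h at 37 C. Dead-cell protease cleavage of bis-AAF-R110 read at Ex/Em 485/520. Normalized to DMSO and 15 uM tetraoctylammonium bromide; AC50 from Hill fits.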
# Potency means the concentration at half of the fitted maximal effect.
row,SMILES,Potency
1,CCCN(CCC)C(=O)SCC,inactive
2,COc1ccc2nc(N)sc2c1,inactive
3,ClCCCl,inactive
4,CCC(O)OC(O)CC (centres undefined),inactive
5,C=Cc1ccccc1Cl,inactive
6,c1ccc2c(c1)c1cccc3ccc4cccc2c4c31,inactive
7,Cc1cccc([N+](=O)[O-])c1C,inactive
8,CCCCCCCCO,inactive
9,CC(C)=CCCC(C)CCO (centres undefined),inactive
10,O=[N+]([O-])c1cccc(Cl)c1Cl,inactive
11,CCO[Si](CCCN)(OCC)OCC,inactive
12,Clc1cc(Cl)c(Cl)cc1Cl,inactive
13,CCO,inactive
14,C=CC(=O)OCCOCCOCCOCCOC(=O)C=C,50.1 µM (active)
15,Clc1cc(Cl)c(Cl)c(Cl)c1Cl,inactive
16,CCCCC(CC)CN (centres undefined),inactive
17,O=NO,inactive
18,c1ccc2c(c1)[nH]c1ccccc12,inactive
19,OCCNCCO,inactive
20,Nc1ccc(Cl)cc1Cl,inactive
21,CCC(C)c1ccccc1O (centres undefined),inactive
22,CC1=CC(C)(C)Nc2ccccc21,inactive
23,CN(C)C=O,inactive
24,Cc1ccc(N)c([N+](=O)[O-])c1,inactive
25,CCCCOCCO,inactive
26,CC(=O)OC/C=C(\C)CCC=C(C)C,inactive

# Assay: MultiTox-Fluor Cytotoxicity Assay - LYMP1-001 - Live Cells (AID 947)
# Conditions: LYMP1-001 lymphoblastoid cells, live-cell protease fluorescence viability; series mostly up to 92.2 µM
row,SMILES,Potency
1,CCCN(CCC)C(=O)SCC,inactive
2,COc1ccc2nc(N)sc2c1,inactive
3,ClCCCl,inactive
4,CCC(O)OC(O)CC (centres undefined),inactive
5,C=Cc1ccccc1Cl,inactive
6,c1ccc2c(c1)c1cccc3ccc4cccc2c4c31,inactive
7,Cc1cccc([N+](=O)[O-])c1C,inactive
8,CCCCCCCCO,inactive
9,CC(C)=CCCC(C)CCO (centres undefined),inactive
10,O=[N+]([O-])c1cccc(Cl)c1Cl,inactive
11,CCO[Si](CCCN)(OCC)OCC,inactive
12,Clc1cc(Cl)c(Cl)cc1Cl,inactive
13,CCO,inactive
14,C=CC(=O)OCCOCCOCCOCCOC(=O)C=C,31.6 µM (active) and 39.8 µM (active)
15,Clc1cc(Cl)c(Cl)c(Cl)c1Cl,inactive
16,CCCCC(CC)CN (centres undefined),inactive
17,O=NO,inactive
18,c1ccc2c(c1)[nH]c1ccccc12,inactive
19,OCCNCCO,inactive
20,Nc1ccc(Cl)cc1Cl,inactive
21,CCC(C)c1ccccc1O (centres undefined),inactive
22,CC1=CC(C)(C)Nc2ccccc21,inactive
23,CCCCOCCO,inactive
24,CC(=O)OC/C=C(\C)CCC=C(C)C,inactive

# Assay: Cell Viability - LYMP1-002 - Assay at 16 hr (AID 948)
# Conditions: LYMP1-002 lymphoblastoid cell viability; series mostly up to 92.2 µM
# In short: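 Human lymphoblastoid cells (LYMP1-002), 2500/well, were preincubated 5 hr at 37 C, then exposed to compounds for 16 hr at 37 C in complete medium. Cellular ATP was read by CellTiter-Glo luminescence after 30 min at room temperature; AC50 from Hill fits.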
row,SMILES,Potency
1,CCCN(CCC)C(=O)SCC,inactive
2,COc1ccc2nc(N)sc2c1,inactive
3,ClCCCl,inactive
4,CCC(O)OC(O)CC (centres undefined),inactive
5,C=Cc1ccccc1Cl,inactive
6,c1ccc2c(c1)c1cccc3ccc4cccc2c4c31,inactive
7,Cc1cccc([N+](=O)[O-])c1C,inactive
8,CCCCCCCCO,inactive
9,CC(C)=CCCC(C)CCO (centres undefined),inactive
10,O=[N+]([O-])c1cccc(Cl)c1Cl,inactive
11,CCO[Si](CCCN)(OCC)OCC,inactive
12,Clc1cc(Cl)c(Cl)cc1Cl,inactive
13,CCO,inactive
14,C=CC(=O)OCCOCCOCCOCCOC(=O)C=C,31.6 µM (active)
15,Clc1cc(Cl)c(Cl)c(Cl)c1Cl,inactive
16,CCCCC(CC)CN (centres undefined),inactive
17,O=NO,inactive
18,c1ccc2c(c1)[nH]c1ccccc12,inactive
19,OCCNCCO,inactive
20,Nc1ccc(Cl)cc1Cl,inactive
21,CCC(C)c1ccccc1O (centres undefined),inactive
22,CC1=CC(C)(C)Nc2ccccc21,inactive
23,CN(C)C=O,inactive
24,Cc1ccc(N)c([N+](=O)[O-])c1,inactive
25,CCCCOCCO,inactive
26,CC(=O)OC/C=C(\C)CCC=C(C)C,inactive

# Assay: MultiTox-Fluor Cytotoxicity Assay - LYMP1-002 - Live Cells (AID 955)
# Conditions: LYMP1-002 lymphoblastoid live-cell protease fluorescence viability; series mostly up to 46.1 µM
# In short: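 Human lymphoblastoid LYMP1-002 cells, 2500/well, treated 16 h at 37 C in complete medium. Live-cell protease activity via GF-AFC fluorescence (Ex/Em 405/510) after 60 min reagent incubation; AC50 from Hill fits.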
row,SMILES,Potency
1,CCCN(CCC)C(=O)SCC,inactive
2,COc1ccc2nc(N)sc2c1,inactive
3,ClCCCl,inactive
4,CCC(O)OC(O)CC (centres undefined),inactive
5,C=Cc1ccccc1Cl,inactive
6,c1ccc2c(c1)c1cccc3ccc4cccc2c4c31,inactive
7,Cc1cccc([N+](=O)[O-])c1C,inactive
8,CCCCCCCCO,inactive
9,CC(C)=CCCC(C)CCO (centres undefined),inactive
10,O=[N+]([O-])c1cccc(Cl)c1Cl,inactive
11,CCO[Si](CCCN)(OCC)OCC,inactive
12,Clc1cc(Cl)c(Cl)cc1Cl,inactive
13,CCO,inactive
14,C=CC(=O)OCCOCCOCCOCCOC(=O)C=C,12.6 µM (active) and 15.8 µM (active)
15,Clc1cc(Cl)c(Cl)c(Cl)c1Cl,inactive
16,CCCCC(CC)CN (centres undefined),inactive
17,O=NO,inactive
18,c1ccc2c(c1)[nH]c1ccccc12,inactive
19,OCCNCCO,inactive
20,Nc1ccc(Cl)cc1Cl,inactive
21,CCC(C)c1ccccc1O (centres undefined),inactive
22,CC1=CC(C)(C)Nc2ccccc21,inactive
23,CN(C)C=O,inactive
24,Cc1ccc(N)c([N+](=O)[O-])c1,inactive
25,CCCCOCCO,inactive
26,CC(=O)OC/C=C(\C)CCC=C(C)C,inactive

# Assay: MultiTox-Fluor Cytotoxicity Assay - LYMP1-002 - Dead Cells (AID 960); further: nearly all actives have a fitted effect of over 60% in size
# Conditions: LYMP1-002 lymphoblastoid cells, dead-cell protease fluorescence; series mostly up to 46.1 µM
# In short: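 Human lymphoblastoid LYMP1-002 cells, 2500/well, treated 16 h at 37 C; dead-cell protease cleavage of bis-AAF-R110 read by fluorescence (485/520); normalized to DMSO and 15 uM tetraoctylammonium bromide; AC50 from Hill fit.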
row,SMILES,Potency
1,ClCCCl,inactive
2,Cc1cccc([N+](=O)[O-])c1C,inactive
3,CCO[Si](CCCN)(OCC)OCC,inactive
4,Clc1cc(Cl)c(Cl)cc1Cl,inactive
5,C=CC(=O)OCCOCCOCCOCCOC(=O)C=C,20 µM (active) and 25.1 µM (active)
6,Clc1cc(Cl)c(Cl)c(Cl)c1Cl,inactive
7,Nc1ccc(Cl)cc1Cl,inactive
